From PubChem BioAssay (NCI)
About 83,000 compounds went through this panel and 20% of them were active in at least one assay; those are over-represented in the sample as a whole.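 Cell lines were cultured in 96-well plates, exposed to a single compound concentration, and assessed for percent growth 48 hours later.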 The source made the active and inactive calls. Rule for the calls: active = growth percent below 10; inactive = the rest.

Legend:
Assay in all cases: NCI-60 one-dose screen, 48 h (100 = growth as untreated, 0 = no growth, -100 = all killed)
Conditions in all cases: 10 µM unless noted
NCI-H23 lung = tested on: NCI-H23 lung
NCI-H226 lung = tested on: NCI-H226 lung
NCI-H322M lung = tested on: NCI-H322M lung
HOP-62 NSCLC = tested on: HOP-62 NSCLC
NCI-H460 lung = tested on: NCI-H460 lung
HOP-92 NSCLC = tested on: HOP-92 NSCLC
NCI-H522 lung = tested on: NCI-H522 lung
A549/ATCC NSCLC = tested on: A549/ATCC NSCLC
786-0 renal = tested on: 786-0 renal
COLO 205 colon = tested on: COLO 205 colon
DU-145 prostate = tested on: DU-145 prostate
K-562 leukemia = tested on: K-562 leukemia
MALME-3M melanoma = tested on: MALME-3M melanoma
MDA-MB-231 breast = tested on: MDA-MB-231 breast
RXF 393 renal = tested on: RXF 393 renal
SF-268 CNS = tested on: SF-268 CNS
SF-295 CNS = tested on: SF-295 CNS
SF-539 CNS = tested on: SF-539 CNS
UACC-257 melanoma = tested on: UACC-257 melanoma
M14 melanoma = tested on: M14 melanoma

Measured: growth

CC(=O)O[C@H]1CC[C@]2(C)[C@H]3C(=O)C=C4[C@@H]5C[C@](C)(C(=O)N6CCCNCC6)CC[C@]5(C)CC[C@@]4(C)[C@]3(C)CC[C@H]2C1(C)C
active: HOP-62 NSCLC -50.4% | NCI-H460 lung -83.8% | A549/ATCC NSCLC -52.8% | 786-0 renal -71.9% | COLO 205 colon -87.7% | DU-145 prostate 4.85% | K-562 leukemia -11.3% | MALME-3M melanoma -71.7% | MDA-MB-231 breast -84.6% | RXF 393 renal -89.4% | SF-539 CNS -92.9% | M14 melanoma 6.84%
inactive: NCI-H23 lung 40.1% | NCI-H226 lung 76.6% | NCI-H322M lung 19.8% | HOP-92 NSCLC 31.1% | NCI-H522 lung 30% | SF-268 CNS 69.6% | SF-295 CNS 60.2% | UACC-257 melanoma 75.7%

COc1ccc(C(=O)c2ccc(C)cc2)c(OC)c1OC
inactive: NCI-H23 lung 82.9% | NCI-H226 lung 90.1% | NCI-H322M lung 111% | HOP-62 NSCLC 78.5% | NCI-H460 lung 87.1% | HOP-92 NSCLC 85.6% | NCI-H522 lung 81.8% | A549/ATCC NSCLC 78.3% | 786-0 renal 107% | COLO 205 colon 70.8% | DU-145 prostate 89.8% | K-562 leukemia 40% | MALME-3M melanoma 92.5% | MDA-MB-231 breast 75.9% | RXF 393 renal 86.1% | SF-268 CNS 85.9% | SF-295 CNS 74.5% | SF-539 CNS 77% | UACC-257 melanoma 82.9% | M14 melanoma 61.3%

OCC(CO)(CCl)CCl
inactive: NCI-H23 lung 93.2% | NCI-H226 lung 101% | NCI-H322M lung 112% | HOP-62 NSCLC 99% | NCI-H460 lung 106% | HOP-92 NSCLC 86.4% | NCI-H522 lung 91.1% | A549/ATCC NSCLC 76.7% | 786-0 renal 100% | COLO 205 colon 105% | DU-145 prostate 105% | K-562 leukemia 106% | MALME-3M melanoma 101% | MDA-MB-231 breast 94.8% | RXF 393 renal 113% | SF-268 CNS 98% | SF-295 CNS 107% | SF-539 CNS 102% | UACC-257 melanoma 69.6% | M14 melanoma 89.4%

Brc1ccc2c(c1)c(-c1nc(-c3c[nH]c4ncccc34)cs1)cn2CCCN1CCCCC1
active: HOP-62 NSCLC -66.7% | NCI-H460 lung -67.7% | NCI-H522 lung -3.42% | A549/ATCC NSCLC -69.6% | 786-0 renal -74.8% | COLO 205 colon -77.4% | DU-145 prostate -44.4% | K-562 leukemia -64.4% | MALME-3M melanoma -45.9% | MDA-MB-231 breast -43.3% | SF-268 CNS 7.71% | SF-539 CNS -77.6% | M14 melanoma -81.4%
inactive: NCI-H23 lung 22.4% | NCI-H226 lung 71.2% | NCI-H322M lung 39.1% | HOP-92 NSCLC 31.7% | RXF 393 renal 23.6% | SF-295 CNS 27.3% | UACC-257 melanoma 66.1%

CCN1CCN(C(=O)[C@@]2(C)CC[C@]3(C)CC[C@]4(C)C(=CC(=O)[C@@H]5[C@@]6(C)CC[C@H](OCCC#N)C(C)(C)[C@@H]6CC[C@]54C)[C@@H]3C2)CC1
inactive: NCI-H23 lung 87.9% | NCI-H226 lung 89.9% | NCI-H322M lung 106% | HOP-62 NSCLC 100% | NCI-H460 lung 99.9% | HOP-92 NSCLC 70.8% | NCI-H522 lung 95.4% | A549/ATCC NSCLC 84.1% | 786-0 renal 51% | COLO 205 colon 95.7% | DU-145 prostate 97% | K-562 leukemia 31.8% | MALME-3M melanoma 65.3% | MDA-MB-231 breast 97.5% | RXF 393 renal 85% | SF-268 CNS 90.4% | SF-295 CNS 84% | SF-539 CNS 80.4% | UACC-257 melanoma 88.4% | M14 melanoma 96%

O=C(/C(=C(\C(=O)c1ccccc1)c1ccccc1)c1ccccc1)c1ccccc1
inactive: NCI-H23 lung 42% | NCI-H226 lung 63.9% | NCI-H322M lung 76% | HOP-62 NSCLC 80.3% | NCI-H460 lung 25.1% | HOP-92 NSCLC 37.8% | NCI-H522 lung 43.3% | A549/ATCC NSCLC 28.9% | 786-0 renal 69.9% | COLO 205 colon 53.2% | DU-145 prostate 80.1% | K-562 leukemia 14.1% | MALME-3M melanoma 77.2% | MDA-MB-231 breast 66.7% | RXF 393 renal 69.5% | SF-268 CNS 56.2% | SF-295 CNS 54.7% | SF-539 CNS 82.1% | UACC-257 melanoma 68.8% | M14 melanoma 66.3%

N#C/C(=C\c1ccc(-c2ccc(Br)cc2)o1)c1nc(-c2ccco2)cs1
inactive: NCI-H23 lung 89.4% | NCI-H226 lung 88.2% | NCI-H322M lung 85% | HOP-62 NSCLC 95.7% | NCI-H460 lung 91.4% | HOP-92 NSCLC 86.3% | NCI-H522 lung 93.2% | A549/ATCC NSCLC 98.3% | 786-0 renal 98.8% | COLO 205 colon 102% | DU-145 prostate 101% | K-562 leukemia 97.9% | MALME-3M melanoma 97.7% | MDA-MB-231 breast 76% | RXF 393 renal 101% | SF-268 CNS 101% | SF-295 CNS 91.2% | SF-539 CNS 90.8% | UACC-257 melanoma 102% | M14 melanoma 89.2%

COC(=O)CNc1nc(N(C)O)nc(N(C)O)n1
inactive: NCI-H23 lung 48.7% | NCI-H226 lung 61.3% | NCI-H322M lung 54.6% | HOP-62 NSCLC 34.2% | NCI-H460 lung 17.7% | HOP-92 NSCLC 35.2% | NCI-H522 lung 53.2% | A549/ATCC NSCLC 46.5% | 786-0 renal 25.9% | COLO 205 colon 12.7% | DU-145 prostate 34.7% | K-562 leukemia 35% | MALME-3M melanoma 97.6% | MDA-MB-231 breast 43% | RXF 393 renal 47.2% | SF-268 CNS 34.3% | SF-295 CNS 45.2% | SF-539 CNS 47.5% | UACC-257 melanoma 76.9% | M14 melanoma 46%
